The source made the active and inactive calls. Unless noted, how the calls were made is not given here.
Tests used:
[1] = tested on: XIP peptide (Xip251-270) binding; assay: small-molecule binders of XIP peptide, primary screen, biochemical, small-molecule microarray, fluorescence 635/667 nm, 0.1 µg/mL protein (AID 1182); details: fluorescent protein binding, 635 nm, higher = more signal, called active from +8 up or from −8 down
XIP peptide (Xip251-270) = assay: small-molecule binders of XIP peptide, primary screen, biochemical, small-molecule microarray, fluorescence 635/667 nm, 0.5 µg/mL protein (AID 1183); details: small-molecule microarray binding, fluorescence 635 nm; higher = more signal
[2] = Plasmodium falciparum growth inhibition, primary screen, strain 3D7, DAPI fluorescence, 100 nL (AID 1184);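 further: parasites grown inside human red blood cells in medium with human serum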; details: P. falciparum 3D7 growth, 3 d, higher = more signal
[3] = biological target: Homeobox protein Hox-A13 (Mus musculus) (UniProt Q62424); assay: inhibitors of HoxA13-DNA binding, primary screen, biochemical, fluorescence polarization, labeled oligonucleotide (AID 1185); details: 15 min, higher = more signal, called active from +8 up or from −8 down
Homeobox protein Hox-A13 (Mus musculus), sequence (Q62424 whole entry, looked up): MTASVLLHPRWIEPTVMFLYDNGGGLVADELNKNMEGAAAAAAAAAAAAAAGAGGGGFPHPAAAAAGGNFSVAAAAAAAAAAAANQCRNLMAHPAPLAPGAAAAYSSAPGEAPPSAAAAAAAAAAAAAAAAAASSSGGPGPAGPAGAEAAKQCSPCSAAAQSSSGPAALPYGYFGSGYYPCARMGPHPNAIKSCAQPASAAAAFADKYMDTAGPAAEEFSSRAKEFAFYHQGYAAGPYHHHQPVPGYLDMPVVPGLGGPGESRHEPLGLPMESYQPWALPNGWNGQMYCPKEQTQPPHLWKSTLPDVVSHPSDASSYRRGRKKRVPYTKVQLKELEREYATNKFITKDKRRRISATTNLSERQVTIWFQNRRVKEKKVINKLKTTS

[4] = inhibitors of hydroxyurea-induced Chk1 phosphorylation, primary screen, imaging, HeLa, phospho-Chk1 antibody, percent positive cells (AID 1186); details: hydroxyurea-induced phospho-Chk1 immunofluorescence imaging, higher = more signal
[5] = inhibitors of hydroxyurea-induced Chk1 phosphorylation, primary screen, imaging, HeLa, phospho-Chk1 nuclear intensity (AID 1187); details: hydroxyurea-induced phospho-Chk1 immunofluorescence imaging, higher = more signal

| SMILES | composite z-score [1] | composite z-score (XIP peptide (Xip251-270)) | z-score [2] | z-score [3] | z-score [4] | z-score [5] |
| --- | --- | --- | --- | --- | --- | --- |
| COC(=O)C(CC#Cc1ccc2c(c1)[C@]1(C(=O)N2)[C@H](c2ccc(O)cc2)N2[C@H](c3ccccc3)[C@H](c3ccccc3)OC(=O)[C@H]2[C@@H]1C(=O)N1CCCCCCC1)C(=O)OC | 0.225 (inactive) | 0.59 | -1.92 | 2.08 (inactive) | -0.0422 (inactive) | 0.413 (inactive) |
| CCCCNC(=O)c1ccc(C#C[Si](C(C)C)(C(C)C)C(C)C)c(OC(C)=O)c1 | -0.211 (inactive) | 0.413 | -2.74 | -2.16 (inactive) | 0.0917 (inactive) | 0.331 (inactive) |
| O=C(O)[C@@H]1C[C@@H]2C(=O)N3CCC[C@H]3C(=O)N2[C@@H]1c1cccc(OCCO)c1 | 2 (inactive) | 0.932 | -0.382 | -2.19 (inactive) | 0.299 (inactive) | -0.0384 (inactive) |
| O=C1NC(=O)C2C1C=CC(C(O)c1ccccn1)N2Nc1ccc(Cl)cc1Cl (centres undefined) | 0.628 (inactive) | 0.326 | 0.358 | -4.45 (inactive) | -0.133 (inactive) | -0.18 (inactive) |
| COCCOC(=O)N1C(=O)[C@@]2(c3cc(C#CCC(C(=O)OC)C(=O)OC)ccc31)[C@H](c1ccc(O)cc1)N1[C@H](c3ccccc3)[C@H](c3ccccc3)OC(=O)[C@H]1[C@@H]2C(=O)NC[C@H](O)c1ccccc1 | 0.398 (inactive) | 0.465 | -0.474 | -2.44 (inactive) | 0.101 (inactive) | 0.524 (inactive) |
| O=C1[C@@]23C=C(Br)[C@H](C[C@@H]2COC3)[C@@]12CO2 | -0.0944 (inactive) | 0.0556 | 2.53 | 0.786 (inactive) | 0.854 (inactive) | 0.352 (inactive) |
| C=C(/C(=C/C[C@@H](OC(C)=O)c1ccc(CO)o1)c1cc(C(=O)OC)ccc1OC)C(C)C | 0.698 (inactive) | 0.135 | -0.485 | -4.95 (inactive) | 0.623 (inactive) | 0.273 (inactive) |
| C=C(COC)C(=O)CC[C@@H](OC(=O)c1cccnc1)c1ccccc1OCCO | -0.288 (inactive) | -0.576 | -3.07 | -4.3 (inactive) | 0.329 (inactive) | 0.162 (inactive) |
| NC(=O)[C@H]1[C@@H]2C(=O)O[C@@H](c3ccccc3)[C@@H](c3ccccc3)N2[C@@H](c2ccc(O)cc2)[C@]12C(=O)Nc1ccccc12 | -0.367 (inactive) | -0.764 | 0.428 | -5.09 (inactive) | -0.154 (inactive) | -0.112 (inactive) |
| COc1ccc(C(O)C2C=CC3C(=O)N(c4ccccc4)C(=O)C3N2Nc2ccccc2F)cc1 (centres undefined) | 1.11 (inactive) | 0.857 | 0.571 | -3.05 (inactive) | -0.296 (inactive) | -0.741 (inactive) |
| Cc1ccc(N2C(=O)c3ccccc3[C@](C)(C(=O)NCc3ccccc3)[C@@H]2c2ccc(CO)cc2)nc1 | -0.353 (inactive) | -0.33 | -1.34 | -0.408 (inactive) | -0.0668 (inactive) | 0.0633 (inactive) |
| COCCOC(=O)N1C(=O)[C@@]2(c3cc(C#CCNC(N)=O)ccc31)[C@H](c1ccc(O)cc1)N1[C@H](c3ccccc3)[C@H](c3ccccc3)OC(=O)[C@H]1[C@@H]2C(N)=O | -0.256 (inactive) | 0.124 | 0.228 | -0.531 (inactive) | -0.0933 (inactive) | -0.0072 (inactive) |
| C=C(COC)/C(=C/C[C@@H](OC(=O)c1ccncc1)c1ccccc1OCCO)c1cc(C(=O)OC)ccc1OC | -0.115 (inactive) | -0.728 | -2.97 | -4.02 (inactive) | 0.386 (inactive) | 0.77 (inactive) |
| CN(C)CCCC[C@@H]1NC(=O)[C@@H]2C[C@H](C(=O)O)[C@H](c3cccc(OCCO)c3)N2C1=O | 1.02 (inactive) | 0.0695 | -0.286 | -3.07 (inactive) | 0.043 (inactive) | 0.313 (inactive) |
| CC(C)c1ccc(NN2C(C(O)Cc3ccccc3)C=CC3C(=O)N(c4ccccc4)C(=O)C32)cc1 (centres undefined) | -0.0839 (inactive) | 0.655 | -0.0057 | -2.98 (inactive) | 0.656 (inactive) | 0.37 (inactive) |
| COc1cc2c(cc1OC)CN(C(=O)[C@@H]1[C@H]3C(=O)O[C@H](c4ccccc4)[C@H](c4ccccc4)N3[C@H](c3ccc(O)cc3)[C@@]13C(=O)Nc1ccc(C#CCCO)cc13)CC2 | 1.33 (inactive) | 0.723 | -1.16 | -2.6 (inactive) | 0.189 (inactive) | 0.28 (inactive) |
| CN1C(=O)C2C=CC(C(O)c3cc(C(F)(F)F)cc(C(F)(F)F)c3)N(Nc3ccccc3)C2C1=O (centres undefined) | 1.9 (inactive) | 0.128 | 1.08 | -3.84 (inactive) | -0.0145 (inactive) | 0.0934 (inactive) |
| O=C1O[C@H](c2ccccc2)[C@H](c2ccccc2)N2[C@H]1[C@@H](C(=O)O)[C@]1(C(=O)Nc3ccc(C#CC4(O)CCCCCC4)cc31)[C@H]2c1ccc(O)cc1 | -0.203 (inactive) | 0.194 | 0.361 | -6.61 (inactive) | -0.308 (inactive) | -0.307 (inactive) |
| C=C(C)[C@@H]1CC=C(C(O)C2C=CC3C(=O)N(c4ccccc4)C(=O)C3N2Nc2ccc(C#N)cc2)CC1 (some centres undefined) | 0.476 (inactive) | 0.642 | 0.807 | 1.21 (inactive) | -0.169 (inactive) | 0.008 (inactive) |
| O=C1[C@@H]2[C@@H](CC(COc3ccccc3)=C3[C@@H](CCc4ccccc4)OB(O)C[C@@H]32)C(=O)N1Cc1ccccc1 | 0.318 (inactive) | 0.387 | 1.31 | -5.54 (inactive) | -0.242 (inactive) | -0.22 (inactive) |
| COC(=O)[C@@]1(Cc2ccccc2)[C@H]2c3cc(C(=O)N4CCCC4)n(CCSCCO)c3C[C@H]2CN1C(=O)c1ccccc1 | 0.343 (inactive) | 0.752 | -1.7 | -5.06 (inactive) | 1.45 (inactive) | 0.501 (inactive) |
| COC(=O)c1c2oc(c1C(=O)OC)C(=O)N1CCC[C@H]1Cn1nncc1CN(Cc1ccccc1)C(=O)N[C@H](CO)CC2 | -0.0783 (inactive) | 0.59 | -0.414 | -3.78 (inactive) | 0.159 (inactive) | 0.306 (inactive) |
| CC(C)CNC(=O)[C@@]1(c2ccc([N+](=O)[O-])cc2)CC(=O)N(C2CCCCC2)[C@@H]1c1ccc(CO)cc1 | 0.32 (inactive) | 0.104 | -0.672 | -2.24 (inactive) | 0.0803 (inactive) | 0.515 (inactive) |
| CO[C@H]1O[C@H](CO)[C@@H](OC(=O)Nc2ccc(C#N)cc2)[C@@H]2OC(=O)[C@H](Cc3cccc(Br)c3)C/C=C/C[C@@H](Cc3cccc(Br)c3)C(=O)O[C@@H]12 | 0.685 (inactive) | 0.254 | -1.47 | 1.1 (inactive) | -0.353 (inactive) | -0.388 (inactive) |

— PubChem BioAssay
